An excerpt weighted towards active compounds, which were near 19% of everything screened.
TDP1 block: qHTS Assay for Inhibitors of Tyrosyl-DNA Phosphodiesterase (TDP1); Tyrosyl-DNA phosphodiesterase 1 (Homo sapiens), Q9NUW8; AID 485290, 2010; Potency, µM (top dose mostly 130 µM), inactives show at the highest dose activity change, negative = inhibition, actives largely listed as inhibitors; hit rate 0.28% among 350,000; recombinant TDP1, AlphaScreen DNA substrate cleavage; also: potency is read from the fitted curve at half-maximal effect; % is scaled to controls: 0 for no effect and ±100 for the full control effect; nearly all actives have a fitted effect of over 40% in size
Target sequence (Q9NUW8 whole entry, looked up): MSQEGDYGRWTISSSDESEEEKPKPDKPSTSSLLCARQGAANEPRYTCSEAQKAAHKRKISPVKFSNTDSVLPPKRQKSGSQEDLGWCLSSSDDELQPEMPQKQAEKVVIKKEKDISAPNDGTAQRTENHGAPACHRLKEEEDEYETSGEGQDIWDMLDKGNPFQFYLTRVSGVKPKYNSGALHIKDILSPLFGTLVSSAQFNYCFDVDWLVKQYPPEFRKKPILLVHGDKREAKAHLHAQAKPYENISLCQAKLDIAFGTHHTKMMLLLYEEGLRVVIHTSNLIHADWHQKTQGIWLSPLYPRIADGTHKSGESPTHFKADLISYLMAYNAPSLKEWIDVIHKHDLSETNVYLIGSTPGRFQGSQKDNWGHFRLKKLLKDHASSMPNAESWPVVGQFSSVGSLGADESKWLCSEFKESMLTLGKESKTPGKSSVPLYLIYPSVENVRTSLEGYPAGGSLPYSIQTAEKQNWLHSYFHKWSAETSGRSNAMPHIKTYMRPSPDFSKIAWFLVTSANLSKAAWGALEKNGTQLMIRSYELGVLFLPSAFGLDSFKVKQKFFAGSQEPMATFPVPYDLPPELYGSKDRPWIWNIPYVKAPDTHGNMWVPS
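Tdp1 1 nM final; 15 min RT w/ cpd; substrate 15 nM, 5 min; beads 10 ug/ml, 10 min; AlphaScreen read. Neg ctrl: no enzyme.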
HepG2 tox-1: qHTS for Inhibitors of TGF-b: Cytotox Counterscreen. HepG2 CAGA-GFP viability, ATP luminescence, 18 h. Potency, µM (highest dose often 46.1 µM), inactives show top-dose activity change, negative = cytotoxicity, usual class: cytotoxic. hit rate 0.76% among 410,000; also: potency is read from the fitted curve at half-maximal effect
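HepG2 CAGA-GFP cells (1000/well, DMEM with 1% FBS) received compound, then TGF-beta at 500 pg/mL final, and were incubated 18 hours at 37 degrees C. Viability was read by CellTiter-Glo luminescence. Media-only wells were set as complete cell-killing and DMSO as no toxicity.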
DT40 TDP1 no CPT: qHTS for Inhibitors of human tyrosyl-DNA phosphodiesterase 1 (TDP1): qHTS in cells in absence of CPT; DT40 Tdp1-/- hTDP1 cells, no CPT, ATP luminescence, 48 h; Potency, µM (top dose mostly 46.2 µM), without a hit: at the highest dose activity change, negative = growth inhibition, actives largely listed as inhibitors; hit rate 15% among 420,000; AID 686978, 2013; also: potency is read from the fitted curve at half-maximal effect; % is scaled to controls: 0 for no effect and ±100 for the full control effect; nearly all actives have a fitted effect of over 55% in size
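A cellular qHTS used chicken DT40 cells lacking endogenous Tdp1 but carrying stably transfected human TDP1. Compounds were applied without camptothecin, and cell growth kinetics were judged by ATP-dependent luminescence after ≥48 hr.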
IL1B secr inh: qHTS for Inhibitors of Inflammasome Signaling: IL-1-beta AlphaLISA Primary Screen. hit rate 4.7% among 360,000. AID 743279, 2014. THP-1 LPS/ATP IL-1B secretion, AlphaLISA, 16 h; stronger effect = lower value. activity change, % at 57.5 µM; in the data active = activity change below about -50%; inconclusive = mostly about -30% to -49%; also: % is scaled to controls: 0 for no effect and ±100 for the full control effect
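Secreted IL-1B measured by AlphaLISA bead assay after 16 h compound exposure of THP-1 cells; compounds (final up to 57.5 uM) added 1 h before LPS (250 ng/mL) and ATP (1.25 mM) stimulation; lower signal means less secretion.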
TGFb inhibitor: qHTS for Inhibitors of TGF-b | HepG2 CAGA-GFP TGF-b/SMAD3 reporter, GFP fluorescence, 18 h; TGF-beta stimulated, 500 pg/mL final | Potency, µM (titrated, usually from 46.1 µM), inactives show top-dose activity, negative = inhibition, usual class: inhibitors | hit rate 1.2% among 410,000 | AID 588855, 2011; also: potency is read from the fitted curve at half-maximal effect; % is scaled to controls: 0 for no effect and ±100 for the full control effect; nearly all actives have a fitted effect of over 65% in size
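First, reporter cells (HEPG2 CAGA-GFP) rested 2 h at 37 degrees C. Next, compounds were pinned in and TGF-beta added to 500 pg/mL final. After 18 h, GFP was imaged per cell and summed per well.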
DT40 TDP1 CPT: qHTS for Inhibitors of human tyrosyl-DNA phosphodiesterase 1 (TDP1): qHTS in cells in presence of CPT; hit rate 12% among 420,000; AID 686979, 2013; chicken DT40 Tdp1-/-;hTDP1 cells + 20 nM CPT, ATP luminescence, 48 h; Potency, µM (highest dose often 46.2 µM), for the others: at the highest dose activity change, negative = growth inhibition, hits mostly inhibitors; also: potency is read from the fitted curve at half-maximal effect; % is scaled to controls: 0 for no effect and ±100 for the full control effect; nearly all actives have a fitted effect of over 55% in size
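Chicken DT40 Tdp1-/- cells stably complemented with human TDP1 were seeded at 400 cells/well in medium containing 20 nM camptothecin, exposed to pin-transferred compounds, and grown at 37 °C for at least 48 hr. Viability was read as ATP luminescence.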
TGFb CAGA inh: qHTS for Inhibitors of TGF-b: Confirmation of Cherry Picks | shares compounds with TGFb inhibitor | HepG2 CAGA-GFP TGF-b reporter, GFP fluorescence, 18 h; cells stimulated with TGF-beta, 500 pg/mL | Potency, µM (titrated, usually from 46.1 µM), for inactives: at the highest dose activity, negative = inhibition, usual class: inhibitors | hit rate 63% among 1,600; also: potency is read from the fitted curve at half-maximal effect; % is scaled to controls: 0 for no effect and ±100 for the full control effect; nearly all actives have a fitted effect of over 65% in size
HepG2 tox-2: qHTS for Inhibitors of TGF-b: Cytotox Counterscreen for Cherry Picks; shares compounds with TGFb inhibitor; HepG2 CAGA-GFP viability, ATP luminescence, 18 h; cells stimulated with TGF-beta, 500 pg/mL; Potency, µM (titrated, usually from 46.1 µM), inactives show top-dose activity, negative = cytotoxicity, hits mostly inhibitors; hit rate 27% among 1,600; AID 720535, 2013; also: potency is read from the fitted curve at half-maximal effect; % is scaled to controls: 0 for no effect and ±100 for the full control effect; nearly all actives have a fitted effect of over 70% in size
TGFb CCL64 inh: qHTS for Inhibitors of TGF-b: CCL64 Cells Orthogonal Assay for Cherry Picks. hit rate 41% among 1,600. shares compounds with TGFb inhibitor. Potency, µM (series often up to 46.1 µM), for the others: at the top dose activity, negative = inhibition, actives largely listed as inhibitors. CCL64 CAGA-GFP reporter, TGF-b stimulated, GFP fluorescence, 18 h; also: potency is read from the fitted curve at half-maximal effect; nearly all actives have a fitted effect of over 65% in size
TGFb COP inh: qHTS for Inhibitors of TGF-b: Hit Validation in HepG2 Cells using COP promoter | shares compounds with TGFb inhibitor | HepG2 COP-GFP TGF-b reporter, GFP fluorescence, 18 h; cells stimulated by added recombinant TGF-beta | Potency, µM (series often up to 46.1 µM), for the others: top-dose activity, negative = inhibition, hits mostly inhibitors | hit rate 3% among 1,600 | AID 720537, 2013; also: potency is read from the fitted curve at half-maximal effect; nearly all actives have a fitted effect of over 70% in size
* hit, by the source's call; ? = inconclusive; · = not tested or not shown; [ ] = another dose, or the depositor's remark. Unless noted, calls follow the shape of the dose curve; as a rule, active = well fitted curve in the direction sought with a large enough effect; inconclusive = small, poorly fitted or top-dose-only effect, or another doubt; inactive = no such curve, though single readings can be large; an effect the other way counts as inactive or inconclusive.

SMILES | TDP1 block | HepG2 tox-1 | DT40 TDP1 no CPT | IL1B secr inh | TGFb inhibitor | DT40 TDP1 CPT | TGFb CAGA inh | HepG2 tox-2 | TGFb CCL64 inh | TGFb COP inh
O=C(CC(C(=O)O)c1cccc(Cl)c1)c1ccccc1 (centres undefined) | · | 7% | 9% | 0 | 2% | -25% | · | · | · | ·
CCOc1cc(/C=N/Nc2nc3ccccc3[nH]2)cc(Br)c1OCC(=O)N(C)C | 6% | 18% | 13µM* | -92* | 8.9µM* | 10µM* | 12µM* | ? | ? | 20%
CCOc1ccc(Nc2oc(-c3ccc(COc4ccc(C)cc4)o3)nc2C#N)cc1 | -1% | -27% | ? | · | -1% | ? | · | · | · | ·
COc1ccc(/C=C/C(=O)c2ccc([N+](=O)[O-])o2)cc1OC | · | 11µM* | 1.2µM* | -102* | 2.5µM* | 0.58µM* | 2.9µM* | 4.6µM* | 2.1µM* | 0%
COc1cc(-c2nnc(SCC(=O)NCc3ccccc3Cl)o2)cc(OC)c1OC | -3% | 0% | ? | · | 3% | ? | · | · | · | ·
CC(=O)[C@H]1CC[C@@H](c2ccccc2)N(S(=O)(=O)c2ccc(C)cc2)C1 | · | · | ? | 7 | · | ? | · | · | · | ·
CCOc1cc(/C=C2\COc3ccccc3C2=O)cc(Br)c1OCC(=O)N(C)C | 12% | 13µM* | 4.6µM* | -103* | 3.5µM* | 3.7µM* | 16µM* | ? | 15µM* | ?
COc1ccc(C)c2sc(N(CCCN(C)C)C(=O)c3ccc(S(=O)(=O)N4CCc5ccccc5C4)cc3)nc12 | · | 7.1µM* | 2.3µM* | -96* | 5µM* | 2.9µM* | 4.6µM* | 5.2µM* | 5.2µM* | ?
Cc1cc(C(=O)Nc2cccc(-c3nc(CNC(=O)c4cnccn4)c(C)o3)c2)c(C)o1 | · | · | ? | · | · | 4%[9.04 µM] | · | · | · | ·
Cc1ccc(-c2cnc3c(c2)C(=O)N([C@H](C)CO)C[C@@H](C)[C@@H](CN(C)C(=O)Cc2ccccc2)O3)cc1 | · | -9% | ? | ? | -10% | 0% | · | · | · | ·

Screening results from PubChem BioAssay.
